Bioassay records (PubChem BioAssay)
Pf growth 96h: Primary qHTS for delayed death inhibitors of the malarial parasite plastid, 96 hour incubation; P. falciparum luciferase reporter growth, 96 h; Potency, µM (series often up to 28.7 µM), for the others: top-dose activity change, negative = inhibition, actives largely listed as inhibitors; hit rate 6.9% among 320,000; AID 504834, 2011; note: potency is the fitted concentration of half-maximal effect; % is set by controls: 0 for no effect and ±100 for the full control effect
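Delayed-death screen, second-generation endpoint: infected erythrocytes, 2% hematocrit, 0.05% parasitemia final; 96 hours at 37 C, 5% CO2; luciferase detection reagent; luminescence decrease equals reduced growth.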
CHX counter: Cycloheximide Counterscreen for Small Molecule Inhibitors of Shiga Toxin | hit rate 12% among 300,000 | cell reporter, cycloheximide protein synthesis inhibition counterscreen | max response, %; in the data active = max response mostly above about 13%, no sharp cut-off; inactive = mostly below about 14%; note: read at 38.3 µM for the half of the compounds with a filed dose; 0% is about no effect
Shiga inhibitor: A qHTS for Small Molecule Inhibitors of Shiga Toxin | Vero cells, Shiga toxin protein synthesis inhibition reporter | inhibition, % at 38.7 µM | hit rate 9.2% among 290,000; in the data active = inhibition mostly above about 28%, no sharp cut-off; inactive = mostly below about 43%; note: 0% is about no effect
Pf growth 48h: Primary qHTS for delayed death inhibitors of the malarial parasite plastid, 48 hour incubation. P. falciparum luciferase growth in erythrocytes, 48 h. AID 504832, 2011. hit rate 5.9% among 310,000. Potency, µM (highest dose often 28.7 µM), for inactives: at the top dose activity change, negative = inhibition, usual class: inhibitors; note: potency is the fitted concentration of half-maximal effect; % is set by controls: 0 for no effect and ±100 for the full control effect
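In quantitative HTS format, infected erythrocytes bearing luciferase-reporter parasites were treated for a single generation at 37 C. Luminescence after adding detection reagent served as the growth measure.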
Starred values were filed as active, the others as inactive; i = inactive; u = inconclusive; x = not tested or not shown; + = active, no number; [ ] = another dose, or the depositor's remark. An excerpt weighted towards active compounds, which were near 21% of everything screened. Unless noted, calls come from the whole dose curve; as a rule, active = well fitted inhibition curve with a large enough effect; inconclusive = small, poorly fitted or top-dose-only effect, or another doubt; inactive = no such curve, though single readings can be large or run the other way.

SMILES	Pf growth 96h	CHX counter	Shiga inhibitor	Pf growth 48h
COc1ccccc1N(C)S(=O)(=O)c1ccc(Cl)c(C(=O)NCC2(N(C)C)CCCCC2)c1	9.3µM*	x	x	u
O=C(CN1C2=NCCCN2c2ccccc21)c1ccc(Cl)cc1Cl	-9%	-4	-10	0.37µM*
Cc1cc(N2CCCC(C(=O)Nc3cccc(Cl)c3)C2)n2ncnc2n1 (stereo not drawn)	15µM*	-1	-9	-2%
O=C(OCc1ccccc1)/C(=C/c1ccccc1Cl)NC(=O)c1ccco1	54%	10	-4	15%
O=C(CCc1ccc(O)cc1)N/N=C/c1coc2ccccc2c1=O	51%	-1	-5	4%
CCCCc1nc(N2CCOCC2)c(C#N)c2c1COC(C)(C)C2	9.3µM*	-3	-6	6.6µM*
C/C(CC(=O)Nc1ccc(N(C)C)cc1)=N\NC(=O)c1ccc(Cl)cc1Cl	11%	17	19	1%
Cc1cccc2c(C(=O)N3CCN(c4ccccn4)CC3)cc(-c3cccc(Br)c3)nc12	u	0	-8	u
O=C(Cc1ccc(F)cc1)Nc1cccc(-c2cn3c(n2)SCC3)c1	-4%	14	39	-6%
COc1ccccc1CCCNC(=O)C1CCC(=O)N(CCc2cccc(F)c2)C1 (stereo not drawn)	27%	10	16	-6%
COc1ccc(C(CNC(=O)C2CCN(S(=O)(=O)c3ccc(F)cc3)CC2)N(C)C)cc1 (stereo not drawn)	3%	3	1	-2%
O=C(CSc1nnc(Cc2ccccc2)o1)Nc1ccc2c(c1)OCO2	184%	38*	28	x
Cc1ccc(C(=O)NCC(=O)OCc2csc(-c3ccccc3)n2)cc1	1%	36*	70*	1%
COCCCNC(=O)Cn1cc(/C=C(\C#N)C(=O)NC2CCCC2)c2ccccc21	9%	2	x	14%
O=C1CN(C(=O)CCCc2c[nH]c3ccccc23)c2ccccc2N1	x	8	2	9.3µM*
CS(=O)(=O)c1ncc(Cl)c(C(=O)N2CCN(c3cccc(Cl)c3)CC2)n1	x	-16	-20	x
COc1cc(/C=C2/C(=N)N3OC(C)=CC3=NC2=O)ccc1OC(=O)c1ccco1	13µM*	7	-10	29%
O=C(Nc1ccccc1Cl)N1CCN(c2ccc3nnc(-c4ccccc4)n3n2)CC1	u	-6	-11	x
CC(C)c1cc(=O)[nH]c(N2CCN(Cc3ccc4c(c3)OCO4)CC2)n1	2%	-2	x	27%
CCn1cc(C(=O)N[C@@H](CCSC)C(=O)NCCOC)c(=O)c2cc3c(cc21)OCO3	12µM*	-2	2	u
Cc1cc(NC(=O)CCC(=O)N(CC(=O)NC2CCCC2)c2ccc(C(C)C)cc2)no1	u	-3	-8	u
COc1cccc(-c2nnc3n2N=C(c2ccc(OC)cc2OC)CS3)c1	x	12	-5	x
CC1CCc2c(sc3nc(CN4CCOCC4)nc(N4CCc5ccccc5C4)c23)C1 (stereo not drawn)	4.7µM*	1	-2	13µM*
CCOc1ccc(CN(C(=O)c2cc3ccccc3oc2=O)C2CC2)cc1	-9%	12	26	12µM*
COCC(C)NC(=O)c1cc2cc(OC)ccc2[nH]1 (stereo not drawn)	40%	2	-4	4%
SMILES	Pf growth 96h	CHX counter	Shiga inhibitor	Pf growth 48h
Cc1cc(C(=O)COC(=O)c2cc(O)c3ccccc3c2O)c(C)n1CC1CCCO1 (stereo not drawn)	u	14*	25	u
Oc1c(CNc2ccccc2)cc(COCc2ccccc2)c2cccnc12	3.3µM*	x	x	1.2µM*
CC(NC(=S)Nc1ccc(Cl)cc1)C(c1ccccc1)N1CCOCC1 (stereo not drawn)	10µM*	-2	-10	u
COc1cccc(NC(=S)NCc2ccc(F)cc2)c1	u	14*	24	u
O=C(OCc1nc2ccccc2s1)c1ccc([N+](=O)[O-])o1	31%	7	1	13%
COc1ccc(N(C)S(=O)(=O)c2ccc3c(c2)oc(=O)n3C)cc1	7.4µM*	1	-3	-10%
CC(C)(C)NC(=O)c1ccc(Sc2ccccc2)c([N+](=O)[O-])c1	u	9	-8	10µM*
Cc1c(Cl)cccc1NC(=S)NC1CCCC1	u	-3	8	u
Cc1c(Cl)cccc1NC(=O)C1COc2ccccc2O1 (stereo not drawn)	87%	1	x	5%
CCn1cc(C(=O)O)c(=O)c2cc(S(=O)(=O)N(C)C)ccc21	105%	1	-3	38%
Cn1nccc1C(=O)NC1CCCc2c1cnn2-c1cc(F)cc(F)c1 (stereo not drawn)	-5%	32*	54*	u
Cc1ccc(Nc2nc(N)nc(CSc3nc(C)cc(C)n3)n2)cc1	u	3	-5	u
CCN(CC)S(=O)(=O)c1cc(NC(=O)C(=O)c2c(-c3ccccc3)cc3ccccn23)ccc1C	12µM*	-2	1	x
CCOC(=O)C(=O)Cc1nc2ccccc2s1	17%	12*	29	u
COc1ccc(NC(=O)CSCc2cc(=O)n3c(C)csc3n2)cc1	-6%	1	6	32%
COc1ccccc1CNn1c(-c2cccc(C)c2)nc2ccccc2c1=O	12µM*	6	19	x
CC(=O)NCCOc1ccc2oc3ccccc3c2c1	x	31*	71*	78%
CCN1CCN(CCCOc2ccc(-c3ccccc3)cc2)CC1	21%	37*	70*	-67%
CCCNC(=O)CSCc1nc(-c2ccc(SC)cc2)oc1C	u	26*	35	-4%
O=C(CCC1CCCN(C(=O)c2ccoc2)C1)NCc1ccc(F)c(F)c1 (stereo not drawn)	-6%	10	22	-19%
Cc1nn(-c2ccccc2)c(N2CCCC2)c1/C=N/Nc1ccc(S(=O)(=O)Nc2ccccc2)cc1[N+](=O)[O-]	u	-3	7	3.3µM*
O=C(CNC(=O)c1ccccc1)OCc1nc2ccccc2s1	120%	42*	49*	155%
CN1C(=O)NC(c2cccc(F)c2)C2=C1CC(C)(C)CC2=O (stereo not drawn)	-82%	-5	-5	1%[0.00184 µM]
O=C(CCCc1c[nH]c2ccccc12)NCc1ccccc1C(F)(F)F	49%	-2	-6	-1%
CN(CC(=O)Nc1ccccc1)CC(=O)Nc1ccccc1Cl	34%	19*	31*	35%
Cc1c(C(=O)NCCC2=CCCCC2)sc2ncnc(N3CCCCC3C)c12 (stereo not drawn)	2.6µM*	-6	4	u
Cc1ccsc1CN(C)C(=O)C(NC(=O)c1cccc(S(=O)(=O)N2CCOCC2)c1)C(C)C (stereo not drawn)	u	x	x	13µM*
c1ccc(C2Nc3ccccc3-c3nc4ccccc4n32)nc1 (stereo not drawn)	5%	-4	-11	41%
Cc1nc(-c2cccnc2)sc1C(=O)Nc1ccc(C(F)(F)F)cc1	0%	6	9	u
